These results are taken from PubChem BioAssay (NCI).

Compounds without any hit were thinned out: in the full panel of roughly 83,000, 20% have a hit.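 The endpoint reported here, percent growth, reads 100 for growth as untreated, 0 for no net growth and -100 for all cells dead.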 Values without a mark were called inactive. Active and inactive are the calls of the source. How the source made its calls: active means growth percent below 10; inactive means the rest.

The test concerns NCI-H322M lung. In words: NCI-60 one-dose screen, 48 h (100 = growth as untreated, 0 = no growth, -100 = all killed). The settings on record: 10 µM unless noted.
On to `COc1cc2c(=O)n(C3CCCCCCC3)c3c4cc[nH]c4ncc3c2cc1OC`, for which the growth is 34.8%.

`C1CCC([PH+](C2CCCCC2)C2CCCCC2[PH+](C2CCCCC2)C2CCCCC2)CC1.[Au].[CH-]1CCCCC1CC1CCCC[N-]1` (configuration not stated): the growth is -42% (active).

`CCCCN1CCCC[C@@H]1C(=O)N[C@H](C(=O)N(C)[C@H](C[C@@H](OC(C)=O)c1nc(C(=O)NC2CCC(C(=O)OC)CC2)cs1)C(C)C)C(C)C` (some centres not stated): the growth was 40.5%.

Regarding `CS(=O)(=O)CCN1CC2CCCC(C2)C1`, the growth is 127%.

Take `COC(=O)[C@@H](C)C[C@H](Cc1ccccc1)NC(=O)c1nc([C@@H](C[C@H](C(C)C)N(C)C(=O)[C@@H](NC(=O)[C@H]2CCCCN2C)C(C)C)OC(C)=O)sc1C(C)C`: the growth was 38.1%.

Regarding `C=CC[Se]C(=O)c1ccccc1OC(C)=O`, the growth is -17% (active).

With `CC(C)[C@@H]1NC(=O)[C@]2(C)CSC(=N2)c2csc(n2)CNC(=O)C[C@@H](/C=C/CCS)OC1=O`, the growth is 7.74% (active).

Take `Clc1cccc(Cl)c1Cl`: the growth was 99.5%.

Regarding `O=C(CC1(O)C(=O)Nc2ccc(Cl)cc21)c1ccc(C(=O)NCC2CCC3(CC2)OOC2(CCCCC2)OO3)cc1` (configuration not stated), the growth is 77.7%.

In the case of `COc1ccc(C(O)(C(=O)O)c2ccc(OC)cc2)cc1`, the growth was 102%.

Regarding `CCn1c2ccccc2c2cc(C(=O)c3ccc(C)c4ccccc34)ccc21`, the growth is 28.1%.

`COC(=O)[C@]12CCC(C)(C)C[C@H]1[C@H]1C(=O)C[C@@H]3[C@@]4(C)C[C@@]5(CC(C)(C)[C@@H]4CC[C@@]3(C)[C@]1(C)CC2)OO[C@@](C)(C(F)(F)F)O5`: the growth is 109%.

With `CC[C@]12C=CCN3CC[C@@]4(c5ccc(OC)cc5N(C)[C@H]4[C@@](O)(C(=O)OC)[C@@H]1OC(=O)CCCC[P+](c1ccccc1)(c1ccccc1)c1ccccc1)[C@@H]32`, the growth was 47.1%.

In the case of `CCCCCCCCOC(=O)CCN1CC1`, the growth is 107%.

For `CC1[C@H](C)OC(=O)CC(O)CC(O)CC(O)CCC(O)C(O)C[C@]2(O)CC(O)C(C(=O)O)C(CC(OC3O[C@H](C)[C@@H](O)[C@H](N)[C@@H]3O)/C=C/C=C/C=C/C=C/CC/C=C/C=C/[C@H](C)[C@H]1O)O2` (some centres not stated), the growth was 105%.

`c1cc2c(c3c1CCNC3)OCO2`: the growth was 102%.

Take `Cc1ccc(N2COOC3(OOC2)C2CC4CC(C2)CC3C4)cc1`: the growth was 98.7%.

For the compound `O=C(CC1(O)C(=O)N(Cc2ccccc2)c2ccc(Br)cc21)c1ccc(C(=O)NCC2CCC3(CC2)OOC2(CCCCC2)OO3)cc1` (configuration not stated), the growth is 73.9%.

For `C[C@@H]1C[C@@]2(C)[C@@H](CC[C@@H]3[C@@H]2CC[C@]2(C)C(=O)CC[C@@H]32)CC1=O`, the growth is 96.1%.

For the compound `CCN(CC)c1ccc2c(c1)OC(N)=C(C#N)C2c1cc(OC)c2c(c1)OCO2` (configuration not stated), the growth is 47.1%.

On to `O=P(Oc1ccc(Cl)cc1)(N1CC1)N1CC1`, for which the growth was 99.6%.

Turning to `O=[N+]([O-])c1cc(I)cc([N+](=O)[O-])c1`, the growth is 111%.

Consider `CC(=O)O[C@H](C[C@H](C(C)C)N(C)C(=O)[C@@H](NC(=O)[C@H]1CCCCN1C)C(C)(C)C)c1nc(C(=O)N[C@@H](Cc2ccccc2)C[C@H](C)C(=O)O)cs1`, for which the growth is 41.8%.

`CC[C@H](C)[C@H](NC(=O)[C@H]1CCCCN1C)C(=O)N(C)[C@H](C[C@@H](O)c1nc(C(=O)N[C@@H](Cc2ccccc2)C[C@H](C)C(=O)O)cs1)C(C)C`: the growth is 105%.

In the case of `CN1CCC(O)(c2ccc(F)cc2)C(C(=O)c2ccc(F)cc2)C1` (configuration not stated), the growth is 98.7%.

Take `O=C1NC(=O)C(=Cc2cccn2CCCCCn2c3ccccc3c(=O)c3ccccc32)C(=O)N1`: the growth is 98.3%.

Turning to `COC(=O)[C@@H](C[C@H](Cc1ccccc1)NC(=O)c1csc([C@@H](C[C@H](C(C)C)N(C)C(=O)[C@@H](NC(=O)[C@H]2CCCCN2C)C(C)C)OC(C)=O)n1)NC(=O)OCc1ccccc1`, the growth is 43.1% [9.5 µM].

In the case of `CN(C)CCCOc1ccc2c(c1)c(C(=O)C(=O)NCCO)cn2Cc1ccccc1`, the growth was 105%.

On to `COc1cc(C=Nc2cc(Cl)cc(Cl)c2)ccc1N(CCCl)CCCl`, for which the growth is 92.8%.

`CCOC(=O)N[C@H]1CCc2c(Br)c(OC)c(OC)c(OC)c2-c2ccc(SC)c(=O)cc21`: the growth is 35.3%.

With `C/C(CC(C)(C)N1CC1)=N\NC(=O)Nc1cccc2ccccc12`, the growth was 81.2%.

Turning to `C[C@]12CCc3sc(-c4ccccc4O)nc3C1=CC[C@@H]1[C@@H]2CC[C@]2(C)C(=O)CC[C@@H]12`, the growth was 101%.

Regarding `CC[C@H](C)[C@H](NC(=O)[C@H]1CCCCN1C)C(=O)N(C)[C@H](CC(=O)c1nc(C(=O)N[C@@H](Cc2ccccc2)C[C@H](C)C(=O)O)cs1)C(C)C`, the growth was 107%.

`COc1cccc(/C=C/[N+](=O)[O-])c1`: the growth was 88.8%.

For the compound `O=C1CC2(CC3(Cl)C(Cl)=C(Cl)C2(Cl)C3(Cl)Cl)C(=O)O1` (configuration not stated), the growth was 99.3%.

Regarding `CC12CCC3C(CCC4=CC(=O)CCC43CF)C1CCC2=O` (configuration not stated), the growth is 102%.

Consider `Nc1ccc(-c2nc3cc(F)ccc3[se]2)cc1F`, for which the growth was 72.6%.
